Measurements from PubChem BioAssay (NCI).
Compounds without any hit were thinned out: in the full panel of roughly 83,000, 20% have a hit.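 Compound tested at a single concentration for 48 hours in 96-well plates; a percent growth value below 10 was scored as active.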 The source made the active and inactive calls.

Assays:
Experiment in all cases: NCI-60 one-dose screen, 48 h (100 = growth as untreated, 0 = no growth, -100 = all killed)
Settings in all cases: 10 µM unless noted
[1] = tested on: SR leukemia
[2] = tested on: RPMI-8226 leukemia
[3] = tested on: OVCAR-8 ovarian
[4] = tested on: OVCAR-5 ovarian
[5] = tested on: OVCAR-4 ovarian
[6] = tested on: SK-OV-3 ovarian
[7] = tested on: IGROV1 ovarian
[8] = tested on: OVCAR-3 ovarian
[9] = tested on: NCI/ADR-RES ovarian
[10] = tested on: T-47D breast
[11] = tested on: BT-549 breast
[12] = tested on: MDA-MB-435 melanoma
[13] = tested on: MCF7 breast
[14] = tested on: HCT-116 colon
[15] = tested on: HCC-2998 colon
[16] = tested on: KM12 colon
[17] = tested on: MDA-MB-468 breast
[18] = tested on: HS 578T breast
[19] = tested on: SW-620 colon

Measured: growth

COc1cc(CNC(=O)/C=C/c2ccc3c(c2)OCO3)ccc1OCc1cn(-c2ccc([N+](=O)[O-])cc2)nn1
inactive: [1] 69.3% | [2] 74.2% | [3] 90.5% | [4] 97.7% | [5] 75.7% | [6] 99.3% | [7] 107% | [8] 108% | [9] 86.7% | [10] 65.5% | [11] 71.9% | [12] 101% | [13] 81.8% | [14] 85.3% | [15] 104% | [16] 100% | [17] 72.4%

COc1cc(/C=C/C(=O)c2ccccc2)ccc1Oc1nc(Nc2ccc(F)cc2)nc(N(C)C)n1
active: [1] 1.38% | [2] -8.57% | [11] -6.57% | [19] -0.837% | [13] 5.96% | [14] -83.1%
inactive: [3] 22.1% | [4] 49.1% | [5] 27.7% | [7] 48.8% | [8] 39.4% | [18] 36.2% | [9] 11.3% | [10] 13% | [12] 24.9% | [15] 59% | [16] 40.8% | [17] 21.5%

CC(=O)Nc1cccc(Nc2nccc(N[C@@H](C)c3ccccc3)n2)c1
active: [1] 2.48% | [2] 8.53% | [3] 9.3% | [9] 3.58% | [11] 9.69% | [14] 9.73% | [16] 3.5%
inactive: [4] 34.2% | [5] 50.7% | [6] 38.9% | [7] 15.9% | [8] 18% | [10] 40.2% | [12] 18.7% | [13] 16.5% | [15] 27.1% | [17] 18.1%

Cc1ccccc1[C@H]1C(C(=O)c2ccc(Cl)cc2)C2(N[C@@H]1c1ccccc1)C(=O)Nc1ccccc12 (some centres not stated)
active: [1] -17.1% | [2] -24.2% | [3] -67.9% | [4] -46.6% | [5] 8.21% | [7] 5.88% | [8] -58.4% | [18] -28.8% | [9] -68.2% | [10] 4.15% | [11] -66% | [12] -62.2% | [19] 0.765% | [13] -31.7% | [14] -84% | [16] -30.8% | [17] -25.6%

COc1ccc(/C=C/c2nc3ccccc3c(=O)n2CC(=O)Nc2ccc(OC)cc2)cc1
active: [5] 9.1%
inactive: [1] 79.5% | [2] 76.4% | [3] 59.1% | [4] 95.6% | [7] 94.2% | [8] 62.5% | [18] 56.2% | [9] 75.7% | [10] 66.4% | [11] 72.5% | [12] 96.4% | [19] 84.4% | [14] 32.1% | [15] 95.6% | [16] 79.6% | [17] 91.1%

CCOC(=O)C1=C(N)N(c2ccccc2)C2=C(C(=O)CC(C)(C)C2)C1c1ccc(Cl)cc1Cl (configuration not stated)
active: [2] 7.77% | [13] 9.22% | [17] 3.8%
inactive: [1] 10.1% | [3] 36.7% | [4] 56.9% | [5] 25.3% | [6] 34.5% | [7] 59.4% | [8] 33.3% | [9] 23.6% | [10] 20.9% | [11] 33.4% | [12] 29.5% | [14] 13.6% | [15] 37.5% | [16] 18.7%

COc1cc2oc(-c3cccc(NC(=O)[C@H](Cc4ccccc4)NC(=O)OC(C)(C)C)c3)cc(=O)c2c(OC)c1OC
inactive: [1] 22.5% | [2] 22.7% | [3] 26.7% | [4] 80.8% | [5] 41.4% | [7] 32.7% | [8] 36.3% | [18] 16.4% | [9] 29.6% | [10] 38.7% | [11] 28.7% | [12] 61.9% | [19] 43.3% | [13] 22.1% | [14] 15.1% | [15] 69.6% | [16] 19.5% | [17] 41.8%

Cc1c(C(=O)NNC(=O)c2ccc(Cl)cc2)nnn1-c1ccc(Cl)cc1
inactive: [1] 84.4% | [2] 95.7% | [3] 104% | [4] 93.6% | [5] 92.4% | [6] 82.3% | [7] 106% | [8] 114% | [9] 91.3% | [10] 89.9% | [11] 94.1% | [12] 98.5% | [13] 81.2% | [14] 85.3% | [15] 109% | [16] 101% | [17] 89.4%

C=C1CCC2C3(C)COC(c4ccc(F)cc4)OC3CCC2(C)C1CC(O)C1=CCOC1=O (configuration not stated)
active: [3] -2.76% | [9] 0.657% | [11] -31.9% | [19] 2.53% | [14] -50.2%
inactive: [1] 21.6% | [2] 21.9% | [4] 51% | [5] 53.8% | [7] 36.5% | [8] 63.4% | [18] 71% | [10] 31.6% | [12] 29.6% | [13] 12.3% | [15] 24.3% | [16] 49.7% | [17] 18.8%

O=C(/C=C/c1ccc(-c2ccccc2)cc1)c1nc2ccccc2n1Cc1ccc(F)cc1
active: [1] 1.5% | [2] -2.77%
inactive: [3] 46% | [4] 43.5% | [5] 55.2% | [6] 82.2% | [7] 55.7% | [8] 28.8% | [9] 49.6% | [10] 18.3% | [11] 27.5% | [12] 15.6% | [13] 14.7% | [14] 13.8% | [16] 49.4% | [17] 25.8%

COc1ccc(NC(=O)Cn2c(O)c(N=Nc3ccc(S(N)(=O)=O)cc3)c3ccccc32)cc1
inactive: [1] 83.8% | [2] 71.6% | [3] 24.5% | [4] 65.9% | [5] 82.2% | [7] 34.4% | [8] 50.7% | [18] 80.7% | [9] 93.8% | [10] 66.5% | [11] 15.8% | [12] 53% | [19] 25.2% | [13] 31.2% | [15] 18% | [16] 26.3% | [17] 22.3%
active: [14] 3.37%

CN(C)c1ccnc(CNCCSC2(c3ccc(C(F)(F)F)cc3)c3ccccc3CCc3ccccc32)c1
active: [1] -50.9% | [2] -47.8% | [3] -87.3% | [4] -22.7% | [7] -5.42% | [8] -36.5% | [18] -23.4% | [9] -73.9% | [10] -55.8% | [11] -15.2% | [12] -80.6% | [19] -66% | [13] -72% | [14] -82.5% | [15] -91.6% | [16] -66.3% | [17] -87.6%
inactive: [5] 13.9%

CCOc1ccc(C(=O)NC(=S)Nc2ccc(S(N)(=O)=O)cc2)cc1
inactive: [1] 97.7% [100 µM] | [2] 102% [100 µM] | [3] 89% [100 µM] | [4] 103% [100 µM] | [5] 84.7% [100 µM] | [7] 96.4% [100 µM] | [8] 97.9% [100 µM] | [18] 89.2% [100 µM] | [9] 102% [100 µM] | [10] 74.3% [100 µM] | [11] 99.1% [100 µM] | [12] 99.1% [100 µM] | [19] 104% [100 µM] | [13] 97.6% [100 µM] | [14] 97.9% [100 µM] | [15] 99.5% [100 µM] | [16] 97.8% [100 µM] | [17] 83.9% [100 µM]

N#Cc1c(-c2cccc(Cl)c2Cl)cc(-c2c[nH]c3ccccc23)[nH]c1=O
inactive: [1] 42.3% | [2] 44.4% | [3] 72.5% | [4] 83.9% | [5] 75.2% | [6] 94.4% | [7] 71% | [8] 86.1% | [9] 76.5% | [10] 63.4% | [11] 24.3% | [12] 57.7% | [13] 35.8% | [14] 18.3% | [15] 88.1% | [16] 64.3% | [17] 46.5%

CC1=C(C(=O)c2ccccc2)C(c2cccc3ccccc23)n2c(nc3ccccc32)N1 (configuration not stated)
active: [17] -12.7%
inactive: [1] 43.7% | [2] 83.9% | [3] 38.3% | [4] 68.4% | [5] 75.6% | [6] 57.4% | [7] 86.5% | [8] 59% | [9] 43.3% | [10] 89.9% | [11] 61.1% | [12] 72.6% | [13] 38.1% | [14] 31.7% | [15] 95.5% | [16] 90.6%

CSc1ccccc1NC(=O)c1ccc2nnn(/C(C#N)=C/c3ccccn3)c2c1
active: [1] -5.23% | [2] -29% | [3] -86.6% | [4] -95% | [5] -96.5% | [7] -81.8% | [8] -81.9% | [9] -44.2% | [10] -73.2% | [11] -99.5% | [12] -55.8% | [13] -81.4% | [14] -96.5% | [16] -66.9% | [17] -92%
inactive: [6] 63.1%

Cc1sc2c(c1C)C(c1ccc(Cl)cc1)=N[C@@H](CC(=O)NCCCCCNC(=O)COc1ccc(C3CCC(=O)NC3=O)cc1)c1nnc(C)n1-2 (some centres not stated)
inactive: [1] 37.5% | [3] 16.2% | [4] 27.8% | [5] 22.8% | [7] 21.8% | [8] 44.7% | [18] 25% | [9] 97.3% | [12] 20.3% | [19] 23.1% | [14] 20% | [16] 13.9%
active: [2] -3.88% | [10] -10.6% | [11] -0.134% | [15] -10.8%
